{"source": "PubChem BioAssay"}
{"assay": "probe aShh binding to arrayed compounds – biochemical, biotinylated probe, 635/667 nm fluorescence, primary screen (AID 1114);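 note: probe is biotin-labelled aShh protein from a stem cell growth factor screen; measures binding of labelled protein to compounds printed on the slide; score merges feature fluorescence at 667 nm with signal-to-noise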", "settings": "small-molecule microarray, higher = more signal"}
{"compound": "CO[C@H]1O[C@H](CO)[C@@H](OC(=O)Nc2ccc(C(F)(F)F)cc2)[C@H](OC(=O)Nc2ccccc2-c2ccccc2)[C@@H]1OC(=O)Nc1ccccc1-c1ccccc1", "composite z-score": 0.199}
{"compound": "COCCOC(=O)N1C(=O)[C@@]2(c3cc(C#CCC(C(=O)OC)C(=O)OC)ccc31)[C@H](C(N)=O)[C@H]1C(=O)O[C@H](c3ccccc3)[C@H](c3ccccc3)N1[C@@H]2c1ccc(OCCO)cc1", "composite z-score": 0.184}
{"compound": "CCCCNC(=O)c1ccc(C#C[Si](C)(C)C)c(OC(C)=O)c1", "composite z-score": 0.0952}
{"compound": "COCCOC(=O)N1C(=O)[C@@]2(c3cc(C#Cc4ccc(OC)cc4)ccc31)[C@H](C(=O)Nc1nc3ccccc3s1)[C@H]1C(=O)O[C@H](c3ccccc3)[C@H](c3ccccc3)N1[C@@H]2c1ccccc1OCCO", "composite z-score": -0.138}
{"compound": "COC(=O)[C@@]1(Cc2ccc(F)cc2)[C@H]2c3cc(C(=O)N4CCCC4)n(CCO)c3C[C@H]2CN1C(=O)c1ccccc1", "composite z-score": 0.381}
{"compound": "CCC[C@@H]1C=C(C(=O)OCC)[C@H](c2ccccc2)N1S(=O)(=O)c1ccc(C)cc1", "composite z-score": -0.195}
{"compound": "COCCOC(=O)N1C(=O)[C@@]2(c3ccccc31)[C@H](C(N)=O)[C@H]1C(=O)O[C@H](c3ccccc3)[C@H](c3ccccc3)N1[C@@H]2c1ccc(OCCO)cc1", "composite z-score": 0.0723}
{"assay": "probe aNog binding to arrayed compounds – biochemical, biotinylated probe, 635/667 nm fluorescence, primary screen (AID 1115);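 note: probe is biotinylated aNog protein used at 0.15 µg/mL for 1 h at 4 C; z-score combines 667 nm fluorescence of each spot with its signal to noise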", "settings": "small-molecule microarray, higher = more signal"}
{"compound": "CC(C)(C)OC(=O)CC[C@]1(C(=O)N2CCOCC2)N=C(c2ccc(OCCCO)cc2)O[C@H]1c1ccccc1CN=[N+]=[N-]", "composite z-score": 1.92}
{"compound": "CC(c1ccccc1)C(O)C1C=CC2C(=O)N(c3ccccc3)C(=O)C2N1Nc1ccc(C#N)cc1", "note": "(configuration not stated)", "composite z-score": 1.45}
{"compound": "COc1ccc(CCNC(=O)[C@@]2(Sc3ccc(C)cc3)CC(=O)N(Cc3cc(C(F)(F)F)cc(C(F)(F)F)c3)[C@@H]2c2ccc(CO)cc2)cc1", "composite z-score": -0.54}
{"compound": "CCOC(=O)C[C@H]1[C@H](OC(=O)c2cc3ccccc3oc2=O)[C@@H](NC(=O)C2CCCCC2)c2cc(OCCCO)ccc2N1C(=O)Cc1ccc(OC)cc1", "composite z-score": 0.23}
{"compound": "CC1CC/C=C\\[C@H]2OC34C=CCN(CCN5CCOCC5)C(=O)[C@H]3N(CCCCCCO)C(=O)[C@@H]4C2C(=O)O1", "note": "(some centres not stated)", "composite z-score": -0.305}
{"compound": "CCOC(=O)C1=CC[C@@H](c2ccc(F)cc2)N(S(=O)(=O)c2ccc(C)cc2)[C@H]1c1ccc([N+](=O)[O-])cc1", "composite z-score": -0.158}
{"compound": "COC(=O)[C@@]1(Cc2ccc(OC)cc2)[C@@H]2[C@@H](CC(=O)[C@H]2CC(=O)C(=O)N2CCCC2)CN1C(=O)c1ccccc1", "composite z-score": 2.97}
{"compound": "C=CCNC(=O)[C@H]1[C@@H]2C(=O)O[C@@H](c3ccccc3)[C@@H](c3ccccc3)N2[C@@H](c2ccc(O)cc2)[C@]12C(=O)Nc1ccc(C#CC3=CCCCC3)cc12", "composite z-score": 0.587}
{"compound": "COC(=O)Cn1c(C(=O)N(C)C)cc2c1C[C@H]1CN(C(=O)c3ccccc3)[C@@](Cc3ccc(OC)cc3)(C(=O)OC)[C@@H]21", "composite z-score": 2.26}
{"compound": "O=C1O[C@@H](c2ccccc2)[C@@H](c2ccccc2)N2[C@@H](c3ccc(O)cc3)[C@]3(C(=O)Nc4ccc(C#CC5=CCCCC5)cc43)[C@@H](C(=O)N3CCCCCCC3)[C@H]12", "composite z-score": 2.52}
{"compound": "CC(C)C[C@H]1NC(=O)[C@@]23C(=O)N[C@@H](Cc4ccccc4)C2[C@H](C)[C@@]2(C)O[C@H]2C3/C=C/C/C=C\\CNC(=O)[C@@H]2CCCN2C1=O", "note": "(some centres not stated)", "composite z-score": 0.283}
{"compound": "C#CCN(C/C=C/c1ccccc1)[C@H](CO[Si](C)(C)C(C)(C)C)c1ccccc1", "composite z-score": -0.565}
{"compound": "COC(=O)C1(CC(C)C)C=C2C(=C(C(C)C)C(=O)C2C)CN1", "note": "(configuration not stated)", "composite z-score": 0.595}
{"compound": "CC=CC(O)C1C=CC2C(=O)N(C)C(=O)C2N1NC(=O)OC(C)(C)C", "note": "(configuration not stated)", "composite z-score": -0.135}
{"compound": "COc1cc2c(cc1O)C(C1CC1)N(Cc1ccc([N+](=O)[O-])o1)CC2", "note": "(configuration not stated)", "composite z-score": 1.73}
{"compound": "CC(C)C[C@H]1NC(=O)[C@@H](C)NC(=O)[C@@]23C(=O)N[C@@H](Cc4ccccc4)C2[C@H](C)[C@@]2(C)O[C@H]2C3/C=C/C/C=C\\CNC1=O", "note": "(some centres not stated)", "composite z-score": -0.205}
{"compound": "COCCOC(=O)N1C(=O)[C@@]2(c3cc(C#Cc4ccc(OC)cc4)ccc31)[C@H](C(=O)N1CCCCCCC1)[C@H]1C(=O)O[C@H](c3ccccc3)[C@H](c3ccccc3)N1[C@@H]2c1ccccc1OCCO", "composite z-score": 1.53}
{"compound": "CCCCN1CC=CC23O[C@@H]4C=CCOC(=O)[C@@H]4[C@H]2C(=O)N(C(CO)C(C)C)[C@@H]3C1=O", "note": "(some centres not stated)", "composite z-score": -0.381}
{"compound": "C[C@H]1NC(=O)C([C@@H](C)OCc2ccccc2)NC(=O)[C@@]23C(=O)N[C@@H](Cc4ccccc4)C2[C@H](C)[C@@]2(C)O[C@H]2C3/C=C/C/C=C\\CNC1=O", "note": "(some centres not stated)", "composite z-score": -0.0602}
{"compound": "C=CCC(OC(C)=O)[C@@H]1[C@@H](N(Cc2cc3ccccc3o2)C(=O)c2cccc3ccccc23)c2cc(OCCCO)ccc2N1C(=O)c1ccc2ccccc2c1", "note": "(some centres not stated)", "composite z-score": -0.12}
{"compound": "NC(=O)NCC#Cc1ccc2c(c1)[C@]1(C(=O)N2)[C@H](C(=O)N2CCCCCCC2)[C@H]2C(=O)O[C@H](c3ccccc3)[C@H](c3ccccc3)N2[C@@H]1c1ccc(O)cc1", "composite z-score": 2.78}
{"compound": "[N-]=[N+]=NCc1ccccc1[C@H]1OC(c2ccc(OCCCO)cc2)=N[C@@]1(Cc1ccccc1)C(=O)N1CCOCC1", "composite z-score": -0.461}
{"compound": "CC(C)=CCN(C(=O)C#Cc1ccccc1)[C@H](CO)c1ccccc1", "composite z-score": -0.302}
{"compound": "CCCC=C(CCC)[C@@H](NC(=O)c1ccco1)c1ccc(C(=O)OC)cc1", "composite z-score": 1.69}
{"compound": "CN(C)CCCCNC(=O)[C@H]1C[C@H]2C(=O)NCC(=O)N2[C@H]1c1cccc(OCCO)c1", "composite z-score": -0.437}
{"compound": "N#Cc1ccc(C(O)C2C=CC3C(=O)NC(=O)C3N2Nc2ccccn2)cc1", "note": "(configuration not stated)", "composite z-score": 0.287}
{"compound": "C=CCC(OC(C)=O)[C@@H]1[C@@H](N(Cc2ccc(-c3cccc(C(F)(F)F)c3)o2)C(=O)Cc2ccc(F)cc2)c2cc(OCCCO)ccc2N1C(=O)c1ccc2ccccc2c1", "note": "(some centres not stated)", "composite z-score": -0.624}
{"compound": "COCCOC(=O)N1C(=O)[C@@]2(c3cc(C#CC4(O)CCCCCC4)ccc31)[C@H](c1ccc(OCCO)cc1)N1[C@H](c3ccccc3)[C@H](c3ccccc3)OC(=O)[C@H]1[C@@H]2C(=O)N1CCCCCCC1", "composite z-score": 2.62}
{"compound": "CO[C@H]1O[C@H](CO)[C@@H](OC(=O)Nc2ccc(C(F)(F)F)cc2)[C@H](OC(=O)Nc2ccccc2-c2ccccc2)[C@@H]1OC(=O)Nc1ccccc1-c1ccccc1", "composite z-score": 0.977}
{"compound": "COCCOC(=O)N1C(=O)[C@@]2(c3cc(C#CCC(C(=O)OC)C(=O)OC)ccc31)[C@H](C(N)=O)[C@H]1C(=O)O[C@H](c3ccccc3)[C@H](c3ccccc3)N1[C@@H]2c1ccc(OCCO)cc1", "composite z-score": 0.177}
{"compound": "CCCCNC(=O)c1ccc(C#C[Si](C)(C)C)c(OC(C)=O)c1", "composite z-score": -0.185}
{"compound": "COCCOC(=O)N1C(=O)[C@@]2(c3cc(C#Cc4ccc(OC)cc4)ccc31)[C@H](C(=O)Nc1nc3ccccc3s1)[C@H]1C(=O)O[C@H](c3ccccc3)[C@H](c3ccccc3)N1[C@@H]2c1ccccc1OCCO", "composite z-score": -0.7}
{"compound": "COC(=O)[C@@]1(Cc2ccc(F)cc2)[C@H]2c3cc(C(=O)N4CCCC4)n(CCO)c3C[C@H]2CN1C(=O)c1ccccc1", "composite z-score": -0.662}
{"compound": "CCC[C@@H]1C=C(C(=O)OCC)[C@H](c2ccccc2)N1S(=O)(=O)c1ccc(C)cc1", "composite z-score": -0.413}
{"compound": "COCCOC(=O)N1C(=O)[C@@]2(c3ccccc31)[C@H](C(N)=O)[C@H]1C(=O)O[C@H](c3ccccc3)[C@H](c3ccccc3)N1[C@@H]2c1ccc(OCCO)cc1", "composite z-score": -0.0161}
